# Compound activity deposited in PubChem by The Scripps Research Institute Molecular Screening Center.
# Rows were chosen to be rich in hits. Some 5.7% of all compounds tested hit in one or more screens of this group.
# ssDAF12 agonist – S. stercoralis DAF-12 nuclear receptor activators, primary screen, cell-based, luminescence, HEK293, GRIP1 co-expression, lit1-tk-luc. 370,000 tested, 1% active. Nuclear hormone receptor DAF-12 (Strongyloides stercoralis). activation, % at 6.8 µM. HEK293 ssDAF-12/GRIP1 lit1-tk-luc reporter; % of 3 µM dafachronic acid response. AID 652126, 2013;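 active = activation above the mean over all tested compounds plus 3 SD, cut at about 0.9% in these data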;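 also: 0% = DMSO-only wells and 100% = 3 µM delta7-dafachronic acid wells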
# DAX1 inh-1 – DAX1 (NR0B1) inhibitors on StAR promoter, primary screen, cell-based, luminescence, SF-1 (NR5A1), full-length DAX-1 | HEK293T StAR-luciferase reporter, SF-1/DAX-1 repression relief | inhibition, % at 6.8 µM | 370,000 tested, 1.1% active | AID 652010, 2013;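 active = inhibition above the mean over all tested compounds plus 3 SD, cut at about 3.6% in these data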;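 also: 0% = DAX-1 cells with DMSO and 100% = cells lacking DAX-1 with DMSO; higher inhibition means more luminescence from relief of DAX-1 repression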
# AHR activator – AHR activators, primary screen, cell-based, luminescence, luciferase reporter, human. AHR-responsive luciferase reporter cells. activation, % at 5 µM. Aryl hydrocarbon receptor (Homo sapiens), P35869. 320,000 tested, 2.5% active; in the data active = activation above about 47%;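 also: 0% = vehicle wells and 100% = reference agonist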
# hcDAF12 agonist – H. contortus DAF-12 nuclear receptor activators, primary screen, cell-based, luminescence, HEK293, lit1-tk-luc reporter; HEK293 hcDAF-12 lit1-tk-luc reporter; 0% DMSO, 100% Δ7-dafachronic acid; activation, % at 6.8 µM; 370,000 tested, 1.4% active;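 active = activation above the mean of all tested compounds plus 3 SD, cut at about 5.5% in these data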;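 also: 100% = response to 3 µM Δ7-dafachronic acid high control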
# hgDAF-12 ag – H. glycines DAF-12 receptor agonists, primary screen, cell-based, luminescence, HEK293, GAL4 fusion, UAS-luciferase. AID 687014, 2013. Nuclear hormone receptor DAF-12 (Heterodera glycines), GAL4 fusion. HEK293 GAL4-hgDAF12 UAS-luciferase reporter, agonist luminescence; normalized to butyrate control. 370,000 tested, 1.8% active. activation, % at 6.8 µM;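 active = activation above a cutoff set at the mean of all screened compounds plus 3 SD, cut at about 10% in these data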;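 also: 0% = DMSO wells and 100% = sodium butyrate wells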
# DAX1 inh-2 – DAX1 (NR0B1) inhibitors, primary screen, cell-based, HEK293, Gal4-DAX1, luciferase luminescence; HEK293 Gal4-DAX1 luciferase reporter; inhibition, % at 6.75 µM; 340,000 tested, 0.99% active;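 active = inhibition above the mean over all tested compounds plus 3 SD, cut at about 4.2% in these data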;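 also: 0% = DAX1-transfected cells with DMSO and 100% = empty-vector control cells with DMSO; inhibition shows as a rise in luminescence from relieved DAX1 repression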
# An asterisk follows results filed as active; nt = not tested or not shown.
SMILES,ssDAF12 agonist,DAX1 inh-1,AHR activator,hcDAF12 agonist,hgDAF-12 ag,DAX1 inh-2
COCc1nnc(NC(C)=O)s1,-1,0,0,2,2,5.5*
COCCCNC(=O)CC1C[C@H](C(=O)N2CCOCC2)[C@@]2(C)c3[nH]c4ccc(OC)cc4c3CCN2C1=O (some centres not stated),-1,4.1*,nt,2,3,-1
Cc1ccsc1/C=C/c1n[nH]c(=O)c(C#N)c1C,-1,0,0,-1,2,1
CCCc1cc(=O)oc2cc(C)cc(OC(C)C(=O)NCCCn3ccnc3)c12 (configuration not stated),-1,0,11,-2,-1,0
O=C1C(NS(=O)(=O)c2ccccc2)=C(N2CCN(c3ccc(F)cc3)CC2)C(=O)c2ccccc21,-2,-1,66*,-2,0,-1
CCCCc1nc2cc(C(=O)N(C)CCc3cn[nH]c3)ccc2o1,-1,0,5,0,3,0
Cc1ccc(-n2ncc3c2CCCC3NC(=O)c2csnn2)cc1C (configuration not stated),-1,-3,1,-4,2,-1
O=C(Nc1nc2ccc(F)cc2s1)Oc1ccccc1,0,0,18,6.5*,2,0
CC(Oc1ccc2cc(-c3ccccc3)c(=O)oc2c1)C(=O)NCC1CCC(C(=O)O)CC1 (configuration not stated),-1,0,0,-1,-4,2
O=C1c2ccccc2NC(c2cccc(O)c2)N1Cc1ccco1 (configuration not stated),-2,0,48*,-1,-1,-1
CCCN(CCC)S(=O)(=O)c1cc2c3c(c1)CCN3C(=O)CC2,-1,1,1,-1,2,0
COc1cc(OC)c(NC2c3ccccc3C(=O)N2c2cc(C)ccn2)cc1Cl (configuration not stated),0,3.6*,3,0,12*,0
Nc1nonc1-c1noc(COc2ccccc2Cl)n1,1,3,-9,5,8,2
COc1cccc(CNS(=O)(=O)c2ccc3c(c2)C(C)(C)C(=O)N3C)c1,nt,nt,2,nt,nt,2
O=C(CCNc1n[nH]c(=O)[nH]c1=O)N/N=C\c1cccc(OCc2ccccc2)c1,-1,0,-2,-1,2,nt
COc1ccc(-c2csc(C(C)(NC(C)=O)c3ccccc3)n2)cn1 (configuration not stated),-1,0,nt,1,1,nt
COC(=O)c1cc(-c2ccc(Cl)s2)c(=O)n2c1CCC2,-1,1,nt,6.5*,2,nt
O=C(N/N=C/C1CCCCC1)c1ccccn1,0,4,14,6.3*,12*,0
COC(=O)Cn1c2ccccc2c2nc3ccccc3nc21,-1,0,nt,1,-1,0
O=C(Nc1ccc(F)c([N+](=O)[O-])c1)c1ccc2c(c1)OCCO2,-1,0,17,0,7,-1
O=C(c1ccccc1)N(Cc1cccc(Br)c1)C1CCS(=O)(=O)C1 (configuration not stated),-1,-1,1,-3,-2,-1
O=c1[nH]ncn1-c1ccc(Br)cc1,-1,0,0,-1,-2,5.2*
COc1cc(C2C=C(c3cccs3)Nc3ncnn32)cc(OC)c1OC (configuration not stated),nt,nt,nt,nt,nt,0
COc1cc(/C=N/NC(=O)c2cc3ccccc3[nH]2)ccc1O,-1,-1,53*,0,9,-2
COCCNc1nc(Oc2ccc(CC(=O)OC)cc2)c2sc(-c3ccccc3)cc2n1,-1,3.8*,nt,3,-2,nt
